Experimental findings from PubChem BioAssay (NCATS) are described below.

Inconclusive results are not listed. Entries that show only a call come without a potency. Active and inactive are the calls of the source. The call rests on the fitted dose curve; in most records, active means well fitted inhibition curve with a large enough effect; inconclusive means small, poorly fitted or top-dose-only effect; inactive means no such curve, though single readings can be large or run the other way. Positions of bridges follow the written chain, without caps; N, C: chain ends. Non-standard residues stand in square brackets, D forms with d. Residues, ends and D or L forms follow the SMILES beside them. ξ: configuration not given here. *: point of attachment. Octanoyl(6-Me) = CCC(C)CCCCC(=O)*; ξThr(3R) = C[C@@H](O)C(N)C(=O)O; dDab = NCC[C@@H](N)C(=O)O; Dab = NCC[C@H](N)C(=O)O; Nva = CCC[C@H](N)C(=O)O; Cbz = O=C(OCc1ccccc1)*
Potency means the concentration at half of the fitted maximal effect.

The assay in a line: NS1 protein of Zika virus - qHTS assay to identify small molecule inhibitors in human HEK 293 cells (AID 1347053). Further: nearly all actives have a fitted effect of over 55% in size. Particulars: HEK293 ZIKV MR766 infection, NS1 TR-FRET, 24 h; series mostly up to 46.1 µM. The essentials: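 HEK 293 cells pretreated with compound for 1 h, then infected with ZIKV MR766 (MOI 0.5) for 24 h at 37 C. NS1 detected by TR-FRET with two anti-NS1 antibodies; normalized to uninfected (0%) and infected (100%) wells.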
(Quantitative high-throughput screening tests each substance at several concentrations.)
With `CC(C)(O)Cn1c(NC(=O)c2ccc(-c3cn[nH]c3)s2)nc2cc(CN3CCOCC3)ccc21`, the Potency is 5.26 µM (active). Next, `Cn1cc(C[C@@H](N)C(=O)O)c2ccccc21`: “inactive”.

For `O=C(O)[C@H](CC(=O)N1C[C@@H]2CCCC[C@H]2C1)Cc1ccccc1`, the Potency entry was “inactive”.

`C[C@H](CCC(=O)O)[C@H]1CCC2C3C[C@H](O)[C@@H]4C[C@H](O)CC[C@]4(C)C3CC[C@@]21C` (some centres undefined): the Potency entry is “inactive”. Next, `CCCCCCCN(CC)CCCC(O)c1ccc(NS(C)(=O)=O)cc1` (centres undefined): “inactive”; `CCC[C@@H](C=O)NC(=O)[C@H](CC(C)C)NC(=O)[C@H](CC(C)C)NC(=O)OCc1ccccc1` (Cbz-Leu-Leu-[Nva]-aldehyde): 3.32 µM (active).

On to `CC(Oc1ccc(O)cc1)(P(=O)(O)O)P(=O)(O)O`, for which the Potency entry was “inactive”. The entry for `N#Cc1cc(NC(=O)Nc2nnc(-c3ccncc3)s2)ccc1-c1cn[nH]c1` is “inactive”; for `COc1ccnc2[nH]cc(C(=O)C(=O)N3CCN(C(=O)c4ccccc4)C[C@@H]3C)c12` it is “inactive”. With `OCCNC1CCCc2c1[nH]c1ccc(-c3ccccc3)cc21` (centres undefined), the Potency was 20.9 µM (active).

`COc1cc(C=CC(=O)CC(=O)C=Cc2ccc(O)c(OC)c2)ccc1O`: the Potency is 19.1 µM (active).

As for `CC(=O)NC(CS)C(=O)O` (centres undefined), the Potency entry is “inactive”. Next, `C[C@@H](Cc1cc2c(c(C(N)=O)c1)N(CCCO)CC2)NCCOc1ccccc1OCC(F)(F)F`: “inactive”; `COc1cc([C@@H]2c3cc4c(cc3[C@H](O)[C@H]3COC(=O)[C@@H]23)OCO4)cc(OC)c1OC`: 0.264 µM (active); `CC(C)N1[N]C(=C2C=c3cc(O)ccc3=N2)c2c(N)ncnc21`: 4.69 µM (active).

For `CCOC(=O)C1=C(C)NC(=S)NC1c1cccc(O)c1` (centres undefined), the Potency was 0.332 µM (active). Next, `C=C1C(=O)O[C@H]2[C@@H]1CCC(C)=CCC[C@@]1(C)O[C@@H]21`: 9.35 µM (active); `O=C(CCCCCCC(=O)Nc1cccnc1)NO`: “inactive”. Next, `NC(=O)c1ncn([C@@H]2O[C@H](CO)[C@@H](O)[C@@H]2O)c1O`: “inactive”; `CN(C)c1ccc(C(=O)NCCCCCCC(=O)NO)cc1`: “inactive”. Consider `NC(=O)c1cccc(-c2cccc(OC(=O)NC3CCCCC3)c2)c1`, for which the Potency entry was “inactive”. Next, `O=C(CN1C(=O)C2(CCCC2)NC[C@H]1c1cc(F)cc(F)c1)Nc1ccc2c(c1)C[C@@]1(C2)C(=O)Nc2ncccc21`: “inactive”; `CC(C)(C)[N+]([O-])=Cc1ccc(S(=O)(=O)O)cc1S(=O)(=O)O`: “inactive”. The entry for `NC(=O)c1ncn([C@@H]2O[C@H](CO)[C@@H](O)[C@@H]2O)c1N` is “inactive”.

Turning to `CC1(C)CC(O)CC(C)(C)N1[O]`, the Potency entry is “inactive”. Next, `CS[C@H]1SC[C@@H]2C(=O)N(C)[C@H](C(C)C)C(=O)OC[C@H](NC(=O)c3cnc4ccccc4n3)C(=O)N[C@H](C)C(=O)N(C)[C@@H]1C(=O)N(C)[C@H](C(C)C)C(=O)OC[C@H](NC(=O)c1cnc3ccccc3n1)C(=O)N[C@H](C)C(=O)N2C`: 0.0166 µM (active); `Cc1cnc(Nc2ccc(CN3CCOCC3)cc2)nc1Nc1cccc(S(=O)(=O)NC(C)(C)C)c1`: 33.2 µM (active); `Cc1onc(-c2ccccc2)c1C(=O)N[C@@H]1C(=O)N2[C@@H](C(=O)O)C(C)(C)S[C@@H]12`: “inactive”. Next, `CC(C)OC(=O)[C@H](C)N[P@](=O)(OC[C@H]1O[C@@H](n2ccc(=O)[nH]c2=O)[C@](C)(F)[C@H]1O)Oc1ccccc1`: “inactive”; `CC(=O)NCC(=O)N1[C@H]2CC[C@H]1c1cc(Nc3ncc(C(F)(F)F)c(NC4CCC4)n3)ccc12`: 13.2 µM (active); `O=C(C=CC#Cc1cccc(NS(=O)(=O)c2ccccc2)c1)NO`: 13.2 µM (active).

Regarding `O=C(c1ccc(F)cc1)N1CCC[C@H](c2nc(-c3ccc(F)cc3)no2)C1`, the Potency entry was “inactive”.

Take `OC[C@H]1OC(O)C[C@@H](O)[C@H]1O` (some centres undefined): the Potency entry was “inactive”. The entry for `CCCCCCCCCCCC(CC1OC(=O)C1CCCCCC)OC(=O)C(CC(C)C)NC=O` (centres undefined) is “inactive”. The entry for `CC(=O)OCC(=O)[C@@]12N=C(C)O[C@H]1C[C@H]1[C@@H]3CCC4=CC(=O)C=C[C@]4(C)[C@@H]3[C@@H](O)C[C@@]12C` is “inactive”. The entry for `O=C(O)CCCCCC(=O)NN=C1CCCC1` is “inactive”.

Regarding `CCCCOc1ccc(C(=O)Nc2ccc(F)cc2F)cc1`, the Potency result is “inactive”. The figure for `CN[C@@H]1C[C@H]2O[C@@](C)([C@H]1OC)n1c3ccccc3c3c4c(c5c6ccccc6n2c5c31)C(=O)N[C@H]4O` is 0.418 µM (active); for `CCC(C)CCCCC(=O)N[C@@H](CCN)C(=O)NC(C(=O)N[C@H](CCN)C(=O)N[C@@H]1CCNC(=O)C([C@@H](C)O)NC(=O)[C@@H](CCN)NC(=O)[C@@H](CCN)NC(=O)[C@@H](CC(C)C)NC(=O)[C@H](Cc2ccccc2)NC(=O)[C@H](CCN)NC1=O)[C@@H](C)O` (stereo partly drawn) ({Octanoyl(6-Me)}-[Dab][ξThr(3R)][dDab][dDab][Dab]F[dL][dDab][dDab][ξThr(3R)]; lactam 4-C) it is “inactive”.
